# FBPA Giardia inh = inhibitors of Giardia lamblia fructose-1,6-bisphosphate aldolase; 290,000 compounds, 0.71% hits; Potency, µM (highest dose often 59.6 µM), for inactives: top-dose activity, negative = inhibition, most hits filed as inhibitors; purified Giardia FBPA; A8B2U2; AID 2451; further: potency means the concentration at half of the fitted maximal effect; nearly all actives have a fitted effect of over 55% in size
# Target sequence (A8B2U2 whole entry, looked up): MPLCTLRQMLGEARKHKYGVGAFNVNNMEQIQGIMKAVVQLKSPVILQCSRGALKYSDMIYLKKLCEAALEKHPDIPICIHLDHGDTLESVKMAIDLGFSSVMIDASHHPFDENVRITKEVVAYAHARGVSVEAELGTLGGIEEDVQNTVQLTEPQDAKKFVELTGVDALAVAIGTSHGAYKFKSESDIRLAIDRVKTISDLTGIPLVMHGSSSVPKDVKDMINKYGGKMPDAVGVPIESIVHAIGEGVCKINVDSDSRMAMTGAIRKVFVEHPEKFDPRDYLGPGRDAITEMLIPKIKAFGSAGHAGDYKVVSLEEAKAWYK
#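 Giardia FBPA (40 nM reagent) was preincubated 10 min at RT with compound (up to 57.5 uM final), then substrate plus GAPDH/TPI/NAD/arsenate coupling system with diaphorase/resazurin was added; resorufin fluorescence (525/598 nm) was read after 20 min.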
# Sm TGR inh = inhibitors of Schistosoma mansoni thioredoxin glutathione reductase | purified TGR, DTNB reduction, TNB absorbance 405 nm | Potency, µM (highest dose often 114 µM), without a hit: at the top dose activity change, negative = inhibition, actives largely listed as inhibitors | 360,000 compounds, 3% hits; further: potency means the concentration at half of the fitted maximal effect; nearly all actives have a fitted effect of over 60% in size
#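 TGR 20 nM + NADPH 100 uM (dispensed conc.), cpd preinc 15 min RT; start with NADPH (500 uM addition) then DTNB (15 mM addition). Kinetic TNB absorbance, 405 nm filter. Four-parameter Hill fit across titration.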
# Pf growth 96h = inhibits malaria parasite growth, 96 h; P. falciparum luciferase reporter growth, 96 h; 320,000 compounds, 6.9% hits; Potency, µM (top dose mostly 28.7 µM), for the others: top-dose activity change, negative = inhibition, most hits filed as inhibitors; further: potency means the concentration at half of the fitted maximal effect
#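 Readout is luminescence from an integrated firefly luciferase in P. falciparum. Red cells, 2% hematocrit and 0.05% parasitemia final, were cultured with compound through two parasite generations (96 hours) at 37 C, 5% CO2.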
# HCMV inh = human cytomegalovirus inhibition | HFF cells, HCMV-luciferase reporter, 72 h; hits give low values | activity change, negative = inhibition, % at 57.5 µM | 410,000 compounds, 4.5% hits | AID 1259415; in the data active means activity change below about -60%; inconclusive means no clear call, values can overlap the other calls; inactive means above about -39%
#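 Compounds were evaluated in HFFs infected with an HCMV luciferase reporter virus (MOI 1 PFU/cell). Luciferase in lysates collected 72 h post infection served as the replication measure.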
# Pf growth 48h = inhibits P. falciparum growth in the first generation, 48 h; 310,000 compounds, 5.9% hits; Potency, µM (top dose mostly 28.7 µM), for inactives: at the top dose activity change, negative = inhibition, usual class: inhibitors; P. falciparum luciferase growth in erythrocytes, 48 h; AID 504832; further: potency means the concentration at half of the fitted maximal effect
#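 Luciferase-expressing parasites in RBCs, 2% Hct / 0.1% parasitemia final; RPMI 1640 + 0.5% Albumax; 37 C, 5% CO2, one generation; luminescence read-out, lower signal = inhibition.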
# Starred values were filed as active, the others as inactive; ? = inconclusive; nt = no result shown; [ ] = another dose, or the depositor's remark. In the library only some 14% were active in any assay of this set; here they are far more common. Unless noted, the call rests on the fitted dose curve; in most records, active means well fitted curve in the direction sought with a large enough effect; inconclusive means small, poorly fitted or top-dose-only effect, or another doubt; inactive means no such curve, though single readings can be large; an effect the other way counts as inactive or inconclusive. On the % scale 0 is the no-effect control and ±100 the full control effect.
SMILES,FBPA Giardia inh,Sm TGR inh,Pf growth 96h,HCMV inh,Pf growth 48h
CC(O)(c1ccccc1)c1nc(/C=C/c2ccccc2)cs1 (centres undefined),nt,nt,nt,-8,nt
O=C(Nc1cnn(Cc2ccccc2)c1)c1cc2nc(-c3ccco3)cc(C(F)(F)F)n2n1,3%,-20%,12µM*,21,?
CCn1cc2nc(SCc3ccccc3F)n(Cc3ccc(C)cc3)c(=O)c2n1,nt,0%,nt,-4,nt
Cc1ccc2[nH]cc(C(=O)CN3CCN(c4ccccn4)CC3)c2c1,-5%,-33%,?,33,nt
O=C(O)CCC(=O)c1ccc2c(c1)OCCO2,0%,-16%,?,-15,nt
Clc1ccccc1CN1CCC(Cc2ccccc2)CC1,-22%,6%,12%,-101*,8%
O=C(O)COc1ccccc1/C=N/NC(=O)COc1ccc(-c2ccccc2)cc1,?,2%,11%,-32,94%
O=C1CN=C(Nc2ccccc2)N1Cc1cccs1,-12%,6%,nt,-17,-5%
CC(=O)/C(C#N)=C1\NC(=O)C(Cc2ccccc2C)S1 (centres undefined),0%,-25%,-18%,-83*,?
CN(CC(=O)Nc1ccccc1Br)C(=O)c1ccccc1-c1nc2ccccc2s1,nt,4%,-6%,-5,-12%
NS(=O)(=O)c1cccc(NS(=O)(=O)c2ccc(/C=C/C(=O)O)cc2)c1,12%,25µM*,25%,-8,2%
Cc1c(O)cccc1C(=O)N[C@@H](CSc1ccccc1)[C@H](O)CN1C[C@H]2CCCC[C@H]2C[C@H]1C(=O)NC(C)(C)C,10%,28%,?,2,6.6µM*
COc1ccc(CNC(=O)Cn2c(=O)cc(-c3ccccc3)c3c(C)nn(C)c32)cc1,nt,-6%,nt,3,nt
NC(=O)CC(NC(=O)c1ccccc1)c1ccc(NCc2ccccc2)c([N+](=O)[O-])c1 (centres undefined),0%,11%,9.3µM*,5,?
O=S(=O)(c1ccc(Cl)cc1)N1CCN=C1SCc1cccnc1,-13%,-5%,25%,-75*,?
Cc1ccc(S(=O)(=O)N2CCC(=O)N(C(COCc3cccc(C(F)(F)F)c3)C(C)C)CC2)cc1 (centres undefined),-11%,-15%,10µM*,nt,?
CCCNC(=O)N1[C@@H]2CN(C(=O)Nc3ccccc3)c3ccccc3[C@@H]2[C@@H]1CO,nt,nt,nt,-23,nt
CCOc1ccc(OCCC(=O)N(CC)CC(=O)Nc2ccccc2OC)cc1,nt,nt,nt,-5,nt
Cc1cccc(-n2cnc3c(c2=O)c2nc4ccccc4nc2n3Cc2ccco2)c1,-19%,2.8µM*,84%,2,?
CCN1CCN(C(=O)COc2ccc3c(c2)C(=O)CC2(CCN(C(C)=O)CC2)O3)CC1,0%,-6%,8.3µM*,3,nt
Cc1ccc(NC(=O)COC(=O)CCc2c[nH]c(=O)[nH]2)cc1,-4%,32µM*,nt,41,6%
Fc1cnc(N2CCN(c3ccccc3)CC2)nc1N1CCN(c2ccccc2)CC1,-8%,6%,0%,?,13µM*
CCn1c(CC(=O)Nc2ccccc2F)nnc1SCC(=O)NC1=NCCS1,nt,nt,nt,-16,nt
O=C(C1=C[C@H](c2coc3ccccc3c2=O)C[C@H](OCc2ccc(CO)cc2)O1)N1CCN(Cc2ccc3c(c2)OCO3)CC1,0%,-17%,1.3µM*,0,1.5µM*
CC(C)CC1NC(=O)N(CC(=O)Nc2ccccc2-c2ccccc2)C1=O (centres undefined),-2%,2.2µM*,10%,-14,-28%
SMILES,FBPA Giardia inh,Sm TGR inh,Pf growth 96h,HCMV inh,Pf growth 48h
Nc1ccc2oc(Cc3ccc(Cl)cc3)nc2c1,nt,14µM*,nt,-2,nt
COc1cccc(/C=C2/SC(=S)N(CCCC(=O)Nc3ccc(O)cc3)C2=O)c1,nt,5%,?,-99*,?
COc1ccc2[nH]cc(CCNC(C)=O)c2c1,7%,nt,26%,-2,1%
COC(=O)C1CCN(C(=O)/C=C/c2ccc(OC)cc2)CC1,-1%,-2%,nt,125,166%
COC(=O)C(O)(c1ccc(NC(=S)NC(=O)c2ccccc2)cc1)C(F)(F)F (centres undefined),-23%,28µM*,-1%,-20,33%
c1ccc(Cn2c(CSc3nnnn3-c3ccccc3)nc3ccccc32)cc1,1%,0%,15µM*,-35,?
CCN(CC)CCOC(=O)c1ccc(N/C=C(/C#N)c2nc(-c3ccc4c(c3)OCO4)cs2)cc1,1%,-7%,1.3µM*,0,1µM*
CCOC(=O)C1CCCN(C(=O)Cn2nc(C)n3c(cc4c(OC)cccc43)c2=O)C1 (centres undefined),nt,5%,?,0,-11%
CC(O)CNCCNCc1c(OCc2ccccc2)ccc2ccccc12 (centres undefined),5%,-1%,2.3µM*,-38,1.9µM*
CCOC(=O)c1cccc(NC(=O)c2oc3c(c2C)-c2[nH]ncc2CC3)c1,nt,-6%,nt,59,nt
Cc1ccc(-c2nc(NCc3ccco3)c3ccccc3n2)cc1,2%,1%,2%,-14,6%
COc1ccc(CCNc2ccc(C(CC(N)=O)NC(=O)Cc3ccc(Br)cc3)cc2[N+](=O)[O-])cc1 (centres undefined),-1%,-4%,?,3,?
CCCN(CCC)CCCNC(=O)C1CCN(c2nc3ccc(CC)cc3s2)CC1,nt,-7%,nt,-101*,nt
O=S(=O)(NCc1ccccc1)NCc1ccccc1,0%,68%,2%,-68*,24%
CN(Cc1ccc(F)cc1)C(=O)CN1CCN(S(=O)(=O)c2ccc3c(c2)OCCCO3)CC1,nt,nt,nt,10,nt
C=CCOc1ccc(/C=C2\SC(N)=NC2=O)cc1OC,1%,0%,-7%,116,-29%
O=C(CCc1nc2ccccc2c(=O)[nH]1)Nc1ccccc1N1CCCC1,nt,-12%,-3%,-24,?
O=C(O)c1ccc(CCN2CCN(CC=Cc3ccc(Cl)cc3)CC2)cc1,0%,nt,nt,nt,nt
CCOC(=O)c1sc2nc3c(SCCC(=O)O)cc(C(=O)c4cc(OC)ccc4O)cn3c(=O)c2c1C,?,-2%,?,?,-9%[5.75 µM]
O=C1N(Cc2cccc(Cl)c2)C[C@@H]2C[C@@H](c3ccco3)N3CCC[C@@]123,0%,40µM*,3%,?,-13%
O=C(Nc1ccc(Cl)c(Cl)c1)c1ccncc1,1%,0%,15µM*,89,72%
COc1c(OC(C)=O)ccc(/C=C/c2ccc3cccc(OCc4ccccc4)c3n2)c1[N+](=O)[O-],-1%,-3%,?,12,1.9µM*
COc1ccc(-n2c(SCC#N)nnc2-c2ccc(NS(=O)(=O)c3ccc(C)cc3)cc2)cc1,-3%,-23%[11.4 µM],14%,nt,nt
CN(C)CCn1c(SCc2ccccc2C#N)nc2c(sc3ccccc32)c1=O,-8%,-7%,6.6µM*,-67*,?
Cc1ccc2oc(-c3cc(NC(=O)c4ccc5c(c4)OCCO5)cc(C)c3O)nc2c1,nt,3%,nt,18,nt
Cc1cccc2c1NC(=O)C2(c1ccc(O)cc1)c1ccc(O)cc1,2%,3%,187%,-7,?
CC(C)[C@H](NC(=O)c1ccccc1Cl)C(=O)OCC(=O)N1CCCCC1,nt,nt,nt,12,nt
CCN(CC)C(=O)c1sc(NC(=O)C(Sc2ccccc2)c2ccccc2)c(C(=O)OC(C)C)c1C (centres undefined),-10%,-4%,0.41µM*,-3,nt
